The values below come from PubChem BioAssay AID1851 (National Center for Advancing Translational Sciences (NCATS), 2009).

Several values for one entry are separate records, joined by “and”; a condition that tells them apart may be missing. Equal values may be shown once. Hit rate of the full screen: of about 16,000 compounds, about 2,600 (16%) were called active. About 20% were inconclusive and are not listed. The sample as a whole holds a higher share of actives than the screen did. Unmarked numbers belong to inactive results. Calls follow the shape of the dose curve; as a rule, active = well fitted curve in the direction sought with a large enough effect; inconclusive = small, poorly fitted or top-dose-only effect, or effect the other way; inactive = no such curve, though single readings can be large or run the other way.
% is scaled to controls: 0 for no effect and ±100 for the full control effect.

The target in the experiment is Cytochrome P450 2D6 (Homo sapiens) (UniProt P10635). As to the kind of experiment: Cytochrome panel assay with activity outcomes. The following applies: recombinant CYP, pro-luciferin dealkylation, luminescence, p450-cyp2d6; series mostly up to 57.1 µM; activity, negative = inhibition: at the top concentration.
Sequence of Cytochrome P450 2D6 (Homo sapiens) (P10635 whole entry, looked up): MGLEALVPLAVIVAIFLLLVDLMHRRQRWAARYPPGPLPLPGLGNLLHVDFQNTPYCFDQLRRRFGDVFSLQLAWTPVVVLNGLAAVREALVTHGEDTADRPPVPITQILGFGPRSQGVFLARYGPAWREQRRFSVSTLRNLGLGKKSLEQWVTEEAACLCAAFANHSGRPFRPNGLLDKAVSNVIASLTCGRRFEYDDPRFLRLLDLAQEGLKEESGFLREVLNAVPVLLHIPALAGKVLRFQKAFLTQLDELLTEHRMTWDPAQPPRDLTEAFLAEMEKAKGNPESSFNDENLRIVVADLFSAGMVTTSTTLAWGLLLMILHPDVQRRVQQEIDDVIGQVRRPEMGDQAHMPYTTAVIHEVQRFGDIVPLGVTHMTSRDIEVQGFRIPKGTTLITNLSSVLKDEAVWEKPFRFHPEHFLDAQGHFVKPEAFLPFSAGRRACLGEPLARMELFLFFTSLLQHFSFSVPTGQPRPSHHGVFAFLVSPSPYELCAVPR
For the compound `C=CCN1CCC2(C)c3cc(O)ccc3C[C@H]1[C@H]2C`, the AC50 is 7.94 µM (active) and 25.1 µM (active) and 631 nM (active).
Take `O=C(Oc1ccccc1)N1CCC2(CCN(Cc3ccncc3)CC2)CC1`: the “activity, negative = inhibition” value is -7.62%.
On to `CC(=O)Nc1ccccc1C(=O)OCc1ccc(C(=O)c2ccccc2)cc1`, for which the “activity, negative = inhibition” value was 0.604%.
Still for that read-out and setting: the figure for `CCN1CCC2(CC1)NC(CO)(CO)CO2` is 10.6%.
As for `C=C1[C@@H]2C[C@@]3([C@H]1O)[C@H]1C[C@@H]4[C@@]5(C)CC[C@H](O)[C@]4([C@H]1N(CC)C5)[C@H]3C[C@H]2O`, the “activity, negative = inhibition” value is -0.649% [at 25.6 µM].
The same measure, in the same setting: the figure for `Nc1ncnc2c1ncn2[C@@H]1O[C@@H](COP(=O)(O)CP(=O)(O)OP(=O)(O)O)[C@H](O)[C@@H]1O` is -5.92%.
For `CNC(=S)NC1CC2CCCC(C1)N2CC(C)C` (stereo not drawn), the AC50 was 5.01 µM (active).
The same measure, in the same setting: the figure for `Fc1ccc(CCNCc2ccc(Cl)c(Cl)c2)cc1` is 0.398 µM (active).
Regarding `C=C(C)[C@H]1CN[C@H](C(=O)O)[C@@H]1CC(=O)O`, the “activity, negative = inhibition” value is -3.28%.
Still for that read-out and setting: the figure for `N[C@@H](Cn1oc(=O)[nH]c1=O)C(=O)O` is 4.45%.
For `CN1CC[C@@]23c4ccccc4N[C@H]1[C@]21CCN(C)[C@@H]3Nc2ccccc21`, the AC50 entry is “inactive”.
Take `CC[N+](CC)(CCCNC1=CC(=O)C(NCCC[N+](CC)(CC)Cc2ccccc2)=CC1=O)Cc1ccccc1`: the “activity, negative = inhibition” value is -11.7%.
On to `C=CCN1C(=O)c2ccccc2Sc2ccc(C(=O)N3CCC4(CC3)OCCO4)cc21`, for which the “activity, negative = inhibition” value is -5.85%.
As for `Cc1ccc(N=Nc2c(O)[nH]c(=O)[nH]c2=O)c([N+](=O)[O-])c1`, the AC50 entry was “inactive”.
In the case of `CCN(CC)CC#CCOC(=O)[C@@](O)(c1ccccc1)C1CCCCC1`, the AC50 is 10 µM (active).
As to `NC(N)=NN=Cc1c(Cl)cccc1Cl`, the AC50 was 10 µM (active).
The same measure, in the same setting: the figure for `Cc1nccc2c1[nH]c1ccccc12` is 10 µM (active).
Consider `c1cncc([C@@H]2CCCCN2)c1`, for which the AC50 entry is “inactive”.
The same measure, in the same setting: for `c1ccc2c(N3CCNCC3)cccc2c1` the value was 15.8 µM (active).
Regarding `Cc1nc2ccccc2c(=O)n1-n1cnnc1`, the “activity, negative = inhibition” value is 2.1%.
The same measure, in the same setting: the figure for `N[C@@H](Cc1cc(Br)c(O)c(Br)c1)C(=O)O` is 10.2% [at 11.4 µM].
For `c1ccc(N2CCCC3(CCNCC3)C2)nc1`, the half-maximal activity concentration (AC50) is 10 µM (active).
`C[C@@H](N)Cn1ccc2cc(F)c(Cl)cc21`: the “activity, negative = inhibition” value was -5.27%.
Still for that read-out and setting: for `O=P(O)(O)C(Cl)(Cl)P(=O)(O)O` the value was 11%.
For the compound `O=C(Oc1ccccc1)N1CCC2(CCCN(Cc3nccs3)C2)CC1`, the AC50 is 5.01 µM (active).
On to `CS(=O)(=O)Nc1ccc(Cc2noc(-c3ccc4[nH]cc(CCN)c4c3)n2)cc1`, for which the AC50 was 0.126 µM (active).
With `Cc1ccccc1-c1cncnc1NCCc1cnc[nH]1`, the concentration at half-maximal activity (AC50) was 12.6 µM (active).
In the case of `CCCCc1nc2ccccc2c(=O)n1-c1ccccc1[N+](=O)[O-]`, the “activity, negative = inhibition” value is -22.1%.
Consider `Cc1ccc2cc3cc(C(=O)N4CCC5(CC4)OCCO5)oc3nc2c1`, for which the “activity, negative = inhibition” value is -17.5%.
The same measure, in the same setting: the figure for `CC(C)C12CN3CC(C(C)C)(CN(C1)C3c1cccnc1)C2=O` (stereo not drawn) is -8.2%; for `CC(=O)c1c(O)c(C)c(O)c(Cc2c(O)c3c(c(C(=O)/C=C\c4ccccc4)c2O)OC(C)(C)C=C3)c1O` it is -9.48%.
As to `COc1ccc2c(c1)[C@]13CCCC[C@@H]1[C@H](C2)NCC3`, the AC50 is 6.31 µM (active).
The same measure, in the same setting: for `C=C[C@H]1CN2CC[C@@H]1C[C@H]2[C@@H](O)c1ccnc2ccccc12` the value was 3.16 µM (active) and 501 nM (active); for `CCN(CC)C(=O)N[C@H]1C[C@H]2c3cccc4[nH]cc(c34)C[C@@H]2N(C)C1`, 0.0398 µM (active).
Take `NC(N)=NCCN=C(N)N`: the activity, negative = inhibition is -4.24% [at 11.4 µM].
On the same count and under the same terms, for `CC(=O)NBr` the value was 4.43%.
On the same count and under the same terms, the figure for `O=C(C[C@H](c1ccccc1)c1c(O)c2ccccc2oc1=O)c1ccccc1` is 12.6% [at 11.4 µM]; for `CN(C)C(=O)Oc1cccc([N+](C)(C)C)c1` it is -2.57% [at 25.6 µM].
As for `CO[C@@H]1CC=C2CCN3CCC4=C(CC(=O)OC4)[C@]23C1`, the “activity, negative = inhibition” value was -6.15%.
On the same count and under the same terms, for `CCCCN1C(=O)/C(=C/c2ccc(N(C)C)cc2)C(=O)N(Cc2ccco2)C1=O` the value was 2.94%.
As to `COC(=O)c1cc2c(cn1)[nH]c1ccccc12`, the “activity, negative = inhibition” value is -1.19%.
For the compound `O=c1ccc2[nH]cc(C3=CCNCC3)c2[nH]1`, the AC50 was 2.51 µM (active).
On the same count and under the same terms, the figure for `C[C@@H](Cc1cccc(C(F)(F)F)c1)NCCCc1ccccc1` is 0.0126 µM (active).
Regarding `CC(=O)OC1N=C(c2ccccc2)c2cc(Br)ccc2N(C)C1=O` (stereo not drawn), the “activity, negative = inhibition” value is -17.4%.
On the same count and under the same terms, the figure for `CC1(C)[C@@H]2CC[C@]1(C)CN(CCC[N+](C)(C)C)C2` is 2.02% [at 11.4 µM]; for `CCOC(=O)Cn1cc(C(=O)c2ccccc2F)c2ccccc21` it is -14.1%.
Same read-out and setting: the figure for `CCSCC[C@H](N)C(=O)O` is 2.98% [at 11.4 µM]; for `O=C(c1cc2cc3ccc(Cl)cc3nc2o1)N1CCC2(CC1)OCCO2` it is -14.3%.

The term AC50 denotes the concentration giving half of the maximal activity seen.
